For 54 targets, log2 fold change results are on record in the supplement of paper PMC12819154, “High-throughput peptide-centric local stability assay extends protein–ligand identification to membrane proteins, tissues and bacteria” (Nature Structural & Molecular Biology, 2025).

Compound in assay [1]: T1, CN[C@@H]1C[C@H]2O[C@@](C)([C@@H]1OC)n1c3ccccc3c3c4c(c5c6ccccc6n2c5c31)C(=O)NC4 [staurosporine]
The assay is described as follows: log2 fold change of tryptic peptide abundance, ligand vs vehicle (limited proteolysis) (log2 ratio); higher = more trypsin-susceptible (destabilized). The settings on record: ligand concentration: 20 uM; sample: K562 cleared lysate; digestion: 4 min, 22 C (HT-PELSA RT4min, Orbitrap Astral).

Compound in assay [2]: T1, staurosporine
The description is as above. The settings on record: ligand concentration: 20 uM; sample: mouse liver crude lysate; replicate design: treated separately.

UniProt Q5M8N4, sequence (Q5M8N4 whole entry): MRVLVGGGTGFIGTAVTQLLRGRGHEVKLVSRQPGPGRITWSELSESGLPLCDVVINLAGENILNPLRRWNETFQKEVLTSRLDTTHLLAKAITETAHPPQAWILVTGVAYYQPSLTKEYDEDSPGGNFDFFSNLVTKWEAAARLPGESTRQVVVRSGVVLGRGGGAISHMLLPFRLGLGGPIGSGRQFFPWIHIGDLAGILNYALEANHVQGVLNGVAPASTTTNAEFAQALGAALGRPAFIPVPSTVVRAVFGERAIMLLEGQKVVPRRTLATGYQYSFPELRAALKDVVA
UniProt A2ATU0, sequence (A2ATU0 whole entry): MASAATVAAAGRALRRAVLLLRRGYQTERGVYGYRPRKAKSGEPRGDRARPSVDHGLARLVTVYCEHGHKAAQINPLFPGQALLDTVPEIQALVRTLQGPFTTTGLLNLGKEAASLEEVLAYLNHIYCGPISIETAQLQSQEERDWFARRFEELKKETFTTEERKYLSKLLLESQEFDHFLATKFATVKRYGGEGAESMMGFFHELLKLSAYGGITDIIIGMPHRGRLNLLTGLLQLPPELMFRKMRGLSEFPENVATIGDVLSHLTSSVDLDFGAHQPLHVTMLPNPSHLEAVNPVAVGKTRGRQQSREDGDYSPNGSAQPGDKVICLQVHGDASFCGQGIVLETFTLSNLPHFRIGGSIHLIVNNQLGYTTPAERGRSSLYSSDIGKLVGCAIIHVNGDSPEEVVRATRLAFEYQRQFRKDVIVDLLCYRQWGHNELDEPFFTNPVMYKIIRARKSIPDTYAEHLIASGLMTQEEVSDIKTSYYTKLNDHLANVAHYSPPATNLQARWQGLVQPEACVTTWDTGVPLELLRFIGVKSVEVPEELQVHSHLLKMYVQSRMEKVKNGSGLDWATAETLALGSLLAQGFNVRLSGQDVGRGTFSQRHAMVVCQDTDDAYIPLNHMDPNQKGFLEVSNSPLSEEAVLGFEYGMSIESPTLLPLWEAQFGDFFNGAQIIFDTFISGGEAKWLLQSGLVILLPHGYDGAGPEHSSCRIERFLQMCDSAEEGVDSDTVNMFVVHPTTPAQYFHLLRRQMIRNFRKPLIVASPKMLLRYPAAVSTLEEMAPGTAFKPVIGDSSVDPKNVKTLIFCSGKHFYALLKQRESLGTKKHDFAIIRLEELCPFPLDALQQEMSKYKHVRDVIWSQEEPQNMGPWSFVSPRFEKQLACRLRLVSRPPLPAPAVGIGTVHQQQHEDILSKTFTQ
UniProt O75676, sequence (O75676 whole entry, looked up): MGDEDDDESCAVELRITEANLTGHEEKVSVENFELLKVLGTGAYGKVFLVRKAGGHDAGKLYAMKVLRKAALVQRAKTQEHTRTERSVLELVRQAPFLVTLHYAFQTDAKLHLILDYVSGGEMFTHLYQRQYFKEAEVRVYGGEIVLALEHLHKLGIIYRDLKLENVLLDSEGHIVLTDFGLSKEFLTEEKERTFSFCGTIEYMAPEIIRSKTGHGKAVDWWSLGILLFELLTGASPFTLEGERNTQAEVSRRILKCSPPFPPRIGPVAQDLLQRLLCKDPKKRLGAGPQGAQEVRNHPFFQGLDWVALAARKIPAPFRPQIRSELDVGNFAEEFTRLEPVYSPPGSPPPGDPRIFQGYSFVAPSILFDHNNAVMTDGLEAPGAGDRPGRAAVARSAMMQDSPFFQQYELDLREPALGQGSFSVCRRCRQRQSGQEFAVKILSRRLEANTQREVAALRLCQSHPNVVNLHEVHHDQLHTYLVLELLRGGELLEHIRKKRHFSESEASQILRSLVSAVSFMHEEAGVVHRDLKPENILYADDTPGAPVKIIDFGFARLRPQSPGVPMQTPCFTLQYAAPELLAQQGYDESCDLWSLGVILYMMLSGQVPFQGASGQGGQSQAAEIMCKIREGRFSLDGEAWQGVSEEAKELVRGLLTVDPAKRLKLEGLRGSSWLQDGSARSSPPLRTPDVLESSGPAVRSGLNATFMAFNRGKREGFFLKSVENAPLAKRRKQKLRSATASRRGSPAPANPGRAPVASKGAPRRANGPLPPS
UniProt O88630, sequence (O88630 whole entry): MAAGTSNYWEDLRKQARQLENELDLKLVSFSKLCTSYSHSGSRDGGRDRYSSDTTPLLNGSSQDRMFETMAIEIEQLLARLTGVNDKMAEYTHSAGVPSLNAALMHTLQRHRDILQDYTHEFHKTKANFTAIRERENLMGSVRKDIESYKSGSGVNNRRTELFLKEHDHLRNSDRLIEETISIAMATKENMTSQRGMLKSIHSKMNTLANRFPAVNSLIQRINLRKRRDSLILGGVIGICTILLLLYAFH
UniProt Q13523, sequence (Q13523 whole entry): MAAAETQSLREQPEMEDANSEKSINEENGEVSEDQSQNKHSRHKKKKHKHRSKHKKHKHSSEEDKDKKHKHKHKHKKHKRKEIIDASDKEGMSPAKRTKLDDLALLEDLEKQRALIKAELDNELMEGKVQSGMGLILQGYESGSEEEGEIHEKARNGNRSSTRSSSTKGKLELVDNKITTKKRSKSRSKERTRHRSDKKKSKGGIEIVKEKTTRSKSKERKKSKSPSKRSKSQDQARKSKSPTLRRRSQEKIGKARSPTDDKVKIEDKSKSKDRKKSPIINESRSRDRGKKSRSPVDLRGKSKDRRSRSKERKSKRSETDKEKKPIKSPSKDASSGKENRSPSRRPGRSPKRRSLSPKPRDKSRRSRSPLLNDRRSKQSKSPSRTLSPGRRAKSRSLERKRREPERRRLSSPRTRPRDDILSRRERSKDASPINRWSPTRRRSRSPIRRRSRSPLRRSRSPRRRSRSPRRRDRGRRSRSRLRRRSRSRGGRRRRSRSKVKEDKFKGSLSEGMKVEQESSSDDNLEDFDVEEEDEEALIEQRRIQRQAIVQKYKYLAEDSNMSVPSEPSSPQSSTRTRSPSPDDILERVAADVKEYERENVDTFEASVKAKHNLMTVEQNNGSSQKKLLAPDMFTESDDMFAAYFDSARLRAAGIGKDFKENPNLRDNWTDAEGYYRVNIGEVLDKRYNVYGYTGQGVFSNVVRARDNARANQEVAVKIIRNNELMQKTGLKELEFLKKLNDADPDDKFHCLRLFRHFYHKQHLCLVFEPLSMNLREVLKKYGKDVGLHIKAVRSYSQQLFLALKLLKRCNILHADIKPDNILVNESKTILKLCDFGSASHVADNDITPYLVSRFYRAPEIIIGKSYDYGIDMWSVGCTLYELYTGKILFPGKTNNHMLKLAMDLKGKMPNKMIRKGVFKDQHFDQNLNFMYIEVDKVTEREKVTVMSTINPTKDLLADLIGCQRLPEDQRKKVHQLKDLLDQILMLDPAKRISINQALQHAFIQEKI
UniProt O35493, sequence (O35493 whole entry, looked up): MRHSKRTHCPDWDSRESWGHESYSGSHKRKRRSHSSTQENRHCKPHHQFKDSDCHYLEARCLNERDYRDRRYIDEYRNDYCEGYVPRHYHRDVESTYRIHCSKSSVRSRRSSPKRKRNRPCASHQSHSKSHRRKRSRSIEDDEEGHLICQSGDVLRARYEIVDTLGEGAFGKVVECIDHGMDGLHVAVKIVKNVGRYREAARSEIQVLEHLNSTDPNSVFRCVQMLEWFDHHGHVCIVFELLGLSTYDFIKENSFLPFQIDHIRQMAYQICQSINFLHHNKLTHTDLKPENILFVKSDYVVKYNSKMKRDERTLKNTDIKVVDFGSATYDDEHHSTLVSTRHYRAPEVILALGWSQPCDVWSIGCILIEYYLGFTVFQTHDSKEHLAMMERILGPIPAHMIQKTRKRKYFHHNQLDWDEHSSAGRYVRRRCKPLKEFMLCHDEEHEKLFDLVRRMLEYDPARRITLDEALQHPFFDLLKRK
UniProt P70236, sequence (P70236 whole entry): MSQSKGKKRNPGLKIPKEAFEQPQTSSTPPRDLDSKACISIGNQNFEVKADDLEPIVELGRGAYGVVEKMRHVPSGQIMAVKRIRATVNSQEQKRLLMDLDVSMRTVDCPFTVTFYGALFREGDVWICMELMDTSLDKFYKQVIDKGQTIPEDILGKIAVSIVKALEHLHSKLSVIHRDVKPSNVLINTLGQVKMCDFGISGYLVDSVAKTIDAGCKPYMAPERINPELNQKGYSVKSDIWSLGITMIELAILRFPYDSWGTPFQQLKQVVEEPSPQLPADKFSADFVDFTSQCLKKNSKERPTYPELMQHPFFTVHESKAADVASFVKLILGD
UniProt P19525, sequence (P19525 whole entry): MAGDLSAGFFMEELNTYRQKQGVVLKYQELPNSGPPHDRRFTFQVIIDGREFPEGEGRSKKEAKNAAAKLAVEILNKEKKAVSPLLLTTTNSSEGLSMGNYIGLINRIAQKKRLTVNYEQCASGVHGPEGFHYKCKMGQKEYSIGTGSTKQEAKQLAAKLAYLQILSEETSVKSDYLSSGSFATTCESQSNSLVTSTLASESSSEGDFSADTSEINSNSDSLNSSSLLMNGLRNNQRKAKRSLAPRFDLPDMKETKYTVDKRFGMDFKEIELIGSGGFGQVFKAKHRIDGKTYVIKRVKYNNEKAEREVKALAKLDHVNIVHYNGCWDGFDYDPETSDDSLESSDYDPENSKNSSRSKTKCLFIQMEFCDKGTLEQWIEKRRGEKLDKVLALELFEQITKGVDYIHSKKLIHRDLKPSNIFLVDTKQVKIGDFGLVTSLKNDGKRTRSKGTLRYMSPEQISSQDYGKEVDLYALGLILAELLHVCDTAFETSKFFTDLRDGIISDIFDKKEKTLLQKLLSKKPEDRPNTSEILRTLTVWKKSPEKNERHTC
UniProt Q8BW96, sequence (Q8BW96 whole entry): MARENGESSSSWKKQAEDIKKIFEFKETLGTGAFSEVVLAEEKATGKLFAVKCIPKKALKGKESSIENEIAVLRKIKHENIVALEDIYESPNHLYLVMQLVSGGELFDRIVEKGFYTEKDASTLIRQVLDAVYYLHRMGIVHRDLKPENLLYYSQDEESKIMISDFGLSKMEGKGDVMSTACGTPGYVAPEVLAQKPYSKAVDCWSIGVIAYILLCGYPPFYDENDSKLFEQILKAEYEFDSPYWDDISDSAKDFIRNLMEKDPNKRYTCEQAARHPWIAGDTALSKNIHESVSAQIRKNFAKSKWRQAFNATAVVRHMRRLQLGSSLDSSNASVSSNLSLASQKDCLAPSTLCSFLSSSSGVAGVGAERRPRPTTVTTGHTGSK

“CAMK2G (peptide sequence: GAILTTMLVSR, peptide start residue: 302) (UniProt Q13555)”: in the assay with staurosporine [1], the log2 fold change is -1.14. Same read-out and setting: to “UniProt Q9BVS4 (peptide sequence: VLTAVEMGMK, peptide start residue: 19)” belongs -1.57; to “PRPF4B (peptide sequence: QHLCLVFEPLSMNLR, peptide start residue: 761) (UniProt Q13523)”, -0.779; to “HERC2 (peptide sequence: TLHSLTQWNGLINK, peptide start residue: 2152) (UniProt O95714)”, -0.746.

Regarding “UniProt P60842 (peptide sequence: ATQALVLAPTR, peptide start residue: 100)”, in the assay with staurosporine [1], the log2 fold change stood at 0.334.

On to “MAP3K4 (peptide sequence: DFLSHCLESDPK, peptide start residue: 1576) (UniProt Q9Y6R4)”, for which the log2 fold change with staurosporine [1] was -1.49. Still for that read-out and setting: for “RPS6KA4 (peptide sequence: VLGTGAYGK, peptide start residue: 54) (UniProt O75676)” the value was -0.533; for “HAT1 (peptide sequence: CNTNTAIELK, peptide start residue: 27) (UniProt O14929)”, 0.602; for “RPL4 (peptide sequence: MFAPTKTWR, peptide start residue: 101) (UniProt P36578)”, 0.751. On the same count and under the same terms, to “UniProt O14920 (peptide sequence: AAMMNLLR, peptide start residue: 453)” belongs 0.5. As to “UniProt P19525 (peptide sequence: IGDFGLVTSLK, peptide start residue: 430)”, the log2 fold change with staurosporine [1] was -1.42. As for “QDPR (peptide sequence: EGGLLTLAGAK, peptide start residue: 128) (UniProt P09417)”, the log2 fold change with staurosporine [1] was found to be 0.635. With “MELK (peptide sequence: DLKPENLLFDEYHK, peptide start residue: 132) (UniProt Q14680)”, the log2 fold change in the assay with staurosporine [1] is -1.98.

In the case of “HBG2 (peptide sequence: MVTGVASALSSR, peptide start residue: 134) (UniProt P69892)”, in the assay with staurosporine [1], the log2 fold change was found to be 0.206. Turning to “PNPO (peptide sequence: SSQIGAVVSHQSSVIPDR, peptide start residue: 164) (UniProt Q9NVS9)”, the log2 fold change with staurosporine [1] was determined as 1.66.

“BCR (peptide sequence: RAAQAPDGASEPR, peptide start residue: 79) (UniProt P11274)”: the log2 fold change in the assay with staurosporine [1] was 0.577.

In the case of “UniProt Q9Y6E0 (peptide sequence: AANVLLSEHGEVK, peptide start residue: 159)”, the log2 fold change with staurosporine [1] is -1.21. Consider “UniProt Q5M8N4 (peptide sequence: LGLGGPIGSGR, peptide start residue: 177)”, for which the log2 fold change with staurosporine [2] is -0.493.

Consider “UniProt P70236 (peptide sequence: ADDLEPIVELGR, peptide start residue: 50)”, for which the log2 fold change in the assay with staurosporine [2] is -2.01. Same read-out and setting: to “UniProt Q8R1Z9 (peptide sequence: LSCNHVFHEFCIR, peptide start residue: 249)” belongs 1.08; to “UniProt Q80XL6 (peptide sequence: NLPDSDSEECLVHGDFK, peptide start residue: 206)”, -0.421. For the target “UniProt Q61831 (peptide sequence: DLKPSNIVVK, peptide start residue: 151)”, the log2 fold change in the assay with staurosporine [2] is -1.06. Same read-out and setting: for “UniProt P24549 (peptide sequence: SVDDVIKR, peptide start residue: 413)” the value was -0.205; for “UniProt A2ATU0 (peptide sequence: SSLYSSDIGK, peptide start residue: 380)”, 0.605; for “UniProt P12367 (peptide sequence: IVDVIGEK, peptide start residue: 270)”, 0.593. For “UniProt Q8BW96 (peptide sequence: IMISDFGLSK, peptide start residue: 161)”, the log2 fold change in the assay with staurosporine [2] was -1.32. Consider “UniProt O08605 (peptide sequence: GLPTPQVLQR, peptide start residue: 341)”, for which the log2 fold change with staurosporine [2] came out at 1.06.

With “UniProt Q91YQ1 (peptide sequence: STVGVDFALK, peptide start residue: 38)”, the log2 fold change with staurosporine [2] was found to be 0.602. Same read-out and setting: for “UniProt P34928 (peptide sequence: AWFSEAFGK, peptide start residue: 70)” the value was 0.496. For “UniProt Q8VCC2 (peptide sequence: LAELFTNQR, peptide start residue: 97)”, in the assay with staurosporine [2], the log2 fold change was -0.315.

Take “UniProt Q8BWW9 (peptide sequence: VKPPFVPTIR, peptide start residue: 928)”: the log2 fold change in the assay with staurosporine [2] is -2.86. In the case of “UniProt Q9Z2W1 (peptide sequence: GSFGEVYK, peptide start residue: 29)”, the log2 fold change with staurosporine [2] is -2.09. In the case of “UniProt Q9CQE7 (peptide sequence: QFDAYPK, peptide start residue: 9)”, in the assay with staurosporine [2], the log2 fold change was determined as 0.366. Regarding “UniProt Q9JIZ0 (peptide sequence: LAGICTIQLK, peptide start residue: 207)”, the log2 fold change in the assay with staurosporine [2] came to 0.276. Still for that read-out and setting: to “UniProt P14246 (peptide sequence: HVLGVPLDDR, peptide start residue: 44)” belongs 0.702; to “UniProt Q99J95 (peptide sequence: IGQGTFGEVFK, peptide start residue: 25)”, -1. Take “UniProt Q9CRD0 (peptide sequence: FKKLENSPLGEALR, peptide start residue: 102)”: the log2 fold change in the assay with staurosporine [2] is 0.663. The same measure, in the same setting: to “UniProt O35493 (peptide sequence: ILGPIPAHMIQK, peptide start residue: 392)” belongs -2.87. The same measure, in the same setting: for “UniProt O35492 (peptide sequence: MLEFDPAQR, peptide start residue: 600)” the value was -1.13; for “UniProt Q9JM52 (peptide sequence: GNALKEDCIAYICR, peptide start residue: 122)”, -0.672. On the same count and under the same terms, for “UniProt Q8JZU2 (peptide sequence: FIHDQTSSNPK, peptide start residue: 150)” the value was 0.438. Regarding “UniProt Q9CQU3 (peptide sequence: YIPFTHGK, peptide start residue: 174)”, the log2 fold change in the assay with staurosporine [2] is 0.278. “UniProt O88630 (peptide sequence: MNTLANRFPAVNSLIQR, peptide start residue: 205)”: the log2 fold change with staurosporine [2] worked out at 0.676. Still for that read-out and setting: for “UniProt P97864 (peptide sequence: LFFIQACR, peptide start residue: 180)” the value was -0.485; for “UniProt P97742 (peptide sequence: IWMAMVK, peptide start residue: 149)”, 0.562.

As for “UniProt Q9QXD1 (peptide sequence: LFEWAQK, peptide start residue: 649)”, in the assay with staurosporine [2], the log2 fold change was -0.551.

In the case of “UniProt Q99LB7 (peptide sequence: AYGIESHVLSPAETK, peptide start residue: 175)”, the log2 fold change in the assay with staurosporine [2] is -0.446.

Consider “UniProt O35488 (peptide sequence: YELIKYDVEKDEPVR, peptide start residue: 394)”, for which the log2 fold change in the assay with staurosporine [2] turned out to be 0.821. Same read-out and setting: for “UniProt P13516 (peptide sequence: TVPLHLEEDIRPEMK, peptide start residue: 33)” the value was 0.245; for “UniProt P31532 (peptide sequence: KYFQGLLNR, peptide start residue: 81)”, 0.505; for “UniProt O54781 (peptide sequence: HFTEDIQTR, peptide start residue: 500)”, -1.82.

Take “UniProt Q61037 (peptide sequence: DFVPYITK, peptide start residue: 907)”: the log2 fold change with staurosporine [2] was -0.612. Regarding “UniProt Q9JK48 (peptide sequence: NFIEGDYK, peptide start residue: 149)”, in the assay with staurosporine [2], the log2 fold change turned out to be 0.247. With “UniProt Q9EPJ9 (peptide sequence: DVTTFFSGK, peptide start residue: 289)”, the log2 fold change with staurosporine [2] was 0.513.
